Reference: PubChem BioAssay AID504339 (National Center for Advancing Translational Sciences (NCATS), 2011)
About 17,000 (4.4%) of roughly 390,000 compounds were called active. Not shown: some 8% with an inconclusive outcome. The sample holds actives, similar compounds and a random draw of the others, so the mix is not that of the screen. Calls come from the whole dose curve; as a rule, active = well fitted inhibition curve with a large enough effect; inconclusive = small, poorly fitted or top-dose-only effect; inactive = no such curve, though single readings can be large or run the other way.

Target: Lysine-specific demethylase 4A (Homo sapiens) (UniProt O75164)
Sequence (O75164 whole entry, looked up, the tested form may be a part): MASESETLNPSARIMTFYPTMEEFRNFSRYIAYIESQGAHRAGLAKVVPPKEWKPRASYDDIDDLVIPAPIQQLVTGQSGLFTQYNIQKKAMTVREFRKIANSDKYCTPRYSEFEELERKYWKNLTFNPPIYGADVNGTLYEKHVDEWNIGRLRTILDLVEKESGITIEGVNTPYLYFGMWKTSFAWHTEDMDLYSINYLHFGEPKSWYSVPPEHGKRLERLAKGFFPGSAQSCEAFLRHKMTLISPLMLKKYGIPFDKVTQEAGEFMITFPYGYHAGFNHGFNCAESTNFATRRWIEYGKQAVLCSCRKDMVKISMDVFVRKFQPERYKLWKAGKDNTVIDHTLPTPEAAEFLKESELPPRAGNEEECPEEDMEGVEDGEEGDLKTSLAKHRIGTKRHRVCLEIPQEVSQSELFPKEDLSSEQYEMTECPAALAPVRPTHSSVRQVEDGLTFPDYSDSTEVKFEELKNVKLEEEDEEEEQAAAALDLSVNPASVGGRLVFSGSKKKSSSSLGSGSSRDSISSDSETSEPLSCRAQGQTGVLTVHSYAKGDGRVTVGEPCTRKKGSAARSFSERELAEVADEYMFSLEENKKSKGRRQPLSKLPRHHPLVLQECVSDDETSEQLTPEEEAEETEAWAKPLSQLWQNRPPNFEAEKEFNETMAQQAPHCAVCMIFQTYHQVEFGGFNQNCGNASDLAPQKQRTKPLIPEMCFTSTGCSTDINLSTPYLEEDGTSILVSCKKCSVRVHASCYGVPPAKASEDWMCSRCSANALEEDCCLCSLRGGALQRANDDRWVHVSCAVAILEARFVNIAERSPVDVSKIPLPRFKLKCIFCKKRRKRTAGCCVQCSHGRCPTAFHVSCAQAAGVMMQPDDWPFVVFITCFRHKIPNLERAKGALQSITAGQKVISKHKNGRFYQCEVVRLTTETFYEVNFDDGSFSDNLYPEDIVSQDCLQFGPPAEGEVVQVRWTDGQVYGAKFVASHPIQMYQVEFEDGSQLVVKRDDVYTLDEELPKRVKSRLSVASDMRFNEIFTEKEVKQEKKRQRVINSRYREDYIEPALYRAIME
Experiment: qHTS Assay for Inhibitors of JMJD2A-Tudor Domain; note: nearly all actives have a fitted effect of over 50% in size
Details: AlphaScreen JMJD2A-Tudor / H3K4me3 peptide binding; series mostly up to 114 µM; activity change, negative = inhibition: at the top concentration
% is set by controls: 0 for no effect and ±100 for the full control effect; potency is the fitted concentration of half-maximal effect.

Row | SMILES | activity change, negative = inhibition | Potency
1 | COc1cc(/C=C2\C(=N)N3N=C(CC(=O)N4CCOCC4)SC3=NC2=O)cc(OC)c1OC | -13% (inactive) | –
2 | COc1ccc(-c2noc(CSc3nc(C)cc(=O)[nH]3)n2)cc1OC | -10.4% (inactive) | –
3 | COc1ccc(CCNC(=O)Cn2c(=O)cc(C(F)(F)F)c3c(C)nn(C)c32)c(OC)c1 | -5.33% (inactive) | –
4 | CN(C(=O)c1ccc2c(c1)N(Cc1cccc(Cl)c1)C(=O)c1ccccc1S2=O)C1CCCCC1 (stereo not given) | -29.2% (inactive) | –
5 | CSc1ccc(NC(=O)Cn2nnnc2-c2ccccc2F)cc1 | -16.4% (inactive) | –
6 | Cc1cc(C(=O)OCC(=O)NCc2ccco2)c(C)n1-c1ccccc1 | – | 56.2 µM (active)
7 | CCOc1ccc(NC(=O)Cn2c(=O)n(CCCC(=O)NCc3ccc4c(c3)OCO4)c(=O)c3ccccc32)cc1 | -5.46% (inactive) | –
8 | CCC(=O)N1CCc2cc(Br)cc(S(=O)(=O)CCC(=O)N3CCN(c4ccc(F)cc4)CC3)c21 | -17.4% (inactive) | –
9 | Cc1noc(C)c1-c1ccc2ncnc(NCc3ccc(F)c(F)c3)c2c1 | -19.9% (inactive) | –
10 | CC(=O)N1CCCc2cc(S(=O)(=O)N3CCC(C(=O)NCc4ccc(F)cc4)CC3)ccc21 | -10% (inactive) | –
11 | COc1ccc(C2CC(=O)Oc3ccc(C(C)(C)C)cc32)cc1 (stereo not given) | 17.9% (inactive) | –
12 | CS(=O)(=O)N(CC(=O)NCc1ccco1)c1ccc2c(c1)OCO2 | -24.4% (inactive) | –
13 | COc1ccc(Cn2c(=O)[nH]c3cc(C(=O)N4CCN(C(=O)c5ccco5)CC4)ccc3c2=O)cc1 | -15.6% (inactive) | –
14 | Cc1cc(C)cc(OC(C)C(=O)Nc2nc3c(s2)CCCC3)c1 (stereo not given) | -28.1% (inactive) | –
15 | COc1ccc(CCCc2nnc(SCc3nc4ccccc4c(=O)[nH]3)n2C)cc1 | – | 15.8 µM (active)
16 | COc1ccc(OCC(=O)OCCN(C)C)cc1 | 1.03% (inactive) | –
17 | COc1ccc(CC(=O)Nc2nc3n(n2)C(c2ccccc2)CC(=O)N3)cc1OC (stereo not given) | -22.9% (inactive) | –
18 | Cc1nnc(N2CCC(C(=O)Nc3ccc(F)cc3)CC2)c2nn(-c3ccc(Cl)cc3)c(C)c12 | 5.17% (inactive) | –
19 | O=C(CCc1ccccc1)NCc1ccc2c(c1)CCN2C(=O)c1ccccc1 | 3.33% (inactive) | –
20 | C=CCOc1c(CNn2cn[nH]c2=S)cccc1OC | – | 3.55 µM (active)
21 | COc1ccccc1N1CCN(Cc2ccc(OC)c3ccccc23)CC1 | – | 3.16 µM (active)
22 | CCOc1cc2[nH]c(=S)n(CCCN3CCCC3=O)c(=O)c2cc1OCC | – | 22.4 µM (active)
23 | COc1ccc(Br)cc1/C=N/Nc1ccc(S(=O)(=O)Nc2ccccc2C(=O)O)cc1[N+](=O)[O-] | – | 17.8 µM (active)
24 | COc1cccc2cc(-c3nc(Cl)c4c5c(sc4n3)CC(C)CC5)c(=O)oc12 (stereo not given) | -4.78% (inactive) | –
25 | COc1ccccc1N1CCN(C(CNC(=O)C(=O)NCc2ccc(C)cc2)c2cccnc2)CC1 (stereo not given) | -1.64% (inactive) | –

Row | SMILES | activity change, negative = inhibition | Potency
26 | CC1CN(C(=O)N2CCC(C(=O)NCc3cccs3)CC2)c2ccccc2O1 (stereo not given) | 0% (inactive) | –
27 | CCCCN(CCCNC(=O)c1cc(Nc2ccccc2OC)nc2ccccc12)c1ccccc1 | -16% (inactive) | –
28 | CCc1cccc(C)c1Nc1c(-c2ccc(N(C)C)cc2)nc2ncccn12 | – | 35.5 µM (active)
29 | COc1ccc(CCNC(=O)CCCn2c(=O)c3ccccc3n(Cc3ccc(C)cc3)c2=O)cc1OC | 6.14% (inactive) | –
30 | COc1ccc(CSc2nnnn2-c2ccc(C(=O)O)cc2)cc1 | 4.63% (inactive) | –
31 | CCc1ccc(NC(=O)CCCc2nnc3n(CCCOC)c(=O)c4sccc4n23)cc1 | -16.5% (inactive) | –
32 | COc1ccc(N2CCN(C(=O)CSc3nnc4ncccn34)CC2)cc1 | -19.9% (inactive) | –
33 | S=C(c1ccc(-c2ccccc2)o1)N1CCCCC1 | – | 20 µM (active)
34 | N#Cc1c(-c2ccccc2)c(-c2ccccc2)n[nH]c1=O | -7.47% (inactive) | –
35 | Oc1ccccc1-c1nc(/C=C/c2ccc(F)cc2)no1 | -4.81% (inactive) | –
36 | CCOC(=O)c1ccc(NC(=O)Cn2c(=O)n(-c3ccc(C)cc3)c(=O)c3c2cnn3C)cc1 | -6.14% (inactive) | –
37 | CC(=O)NC(Cc1ccccc1)C(=O)NC1CCN(c2ncccc2[N+](=O)[O-])CC1 (stereo not given) | -12.3% (inactive) | –
38 | CCCN(CCC)C(=O)C(Cc1ccccc1)NS(=O)(=O)c1ccc2c(c1)c(=O)n(C)c(=O)n2C (stereo not given) | -18.9% (inactive) | –
39 | O=C(NCCCn1ccnc1)c1ccccc1F | -17.2% (inactive) | –
40 | O=C(COc1ccccc1F)OCc1cc(=O)n2nc(C3CCCCC3)sc2n1 | -14.3% (inactive) | –
41 | COc1ccc(-n2c(C)csc2=S)cc1 | -12.8% (inactive) | –
42 | COc1ccccc1CNc1nccn(-c2ccc(F)cc2)c1=O | -23.1% (inactive) | –
43 | CCOc1ccc(Nc2nc3c(S(=O)(=O)c4cccc(Cl)c4)nnn3c3ccsc23)cc1 | -8.06% (inactive) | –
44 | O=C(CCCCn1c(=O)c2ccccc2n(CC(=O)Nc2cccc(C(F)(F)F)c2)c1=O)NCc1ccc2c(c1)OCO2 | -16.7% (inactive) | –
45 | CNc1nnc(-c2ccco2)s1 | -1.99% (inactive) | –
46 | Cc1ccc(OCCCC(=O)N2CCOCC2)c(C)c1 | 6.76% (inactive) | –
47 | COc1ccc(NC(C(=O)Nc2cccc(C(C)=O)c2)c2ccccc2)cc1 (stereo not given) | – | 17.8 µM (active)
48 | Cc1cccc(C)c1NC(=O)CSc1nnc(-c2ccccc2)n1Cc1ccc2c(c1)OCO2 | -23.6% (inactive) | –
49 | CCc1cccc(NC(=O)CN(c2ccc(C)c(C)c2)S(=O)(=O)c2ccsc2C(=O)OC)c1 | -26.7% (inactive) | –
50 | CCc1ccc(NC(=O)CCS(=O)(=O)c2cc3c(cc2Cl)NC(=O)CO3)cc1 | -16.8% (inactive) | –

Row | SMILES | activity change, negative = inhibition | Potency
51 | CCOc1cccc2cc(-c3cn4c(n3)sc3cc(C)ccc34)c(=O)oc12 | -17.3% (inactive) | –
52 | O=C(CC1Oc2ccc(Cl)cc2NC1=O)NCc1ccccc1 (stereo not given) | -14.2% (inactive) | –
53 | CCC(=O)N1c2ccccc2CC1C(=O)N1CCN(c2cccc(OC)c2)CC1 (stereo not given) | -18.9% (inactive) | –
54 | COc1ccc(NC(=O)C2CCCN(S(=O)(=O)c3cccc4nonc34)C2)cc1Cl (stereo not given) | 2.05% (inactive) | –
55 | N#Cc1cc([N+](=O)[O-])ccc1Oc1cccc(/C=N/NC(=O)c2ccc(Cl)cc2)c1 | 3.79% (inactive) | –
56 | COc1ccc([C@H]2CC(=O)C=C(c3ccc(C)cc3)C2)cc1 | 4.23% (inactive) | –
57 | Cc1ccc(-n2c(C)cc(C(=O)CSc3nnc4ccccn34)c2C)cc1 | -20.1% (inactive) | –
58 | COc1ccccc1CNC(=O)CCn1c(=O)c2ccccc2n(CC(=O)Nc2ccc(Br)cc2F)c1=O | -1.02% (inactive) | –
59 | NC(=O)C1(Nc2ccc([N+](=O)[O-])cc2)CCCC1 | -8.28% (inactive) | –
60 | Cn1c(=O)c2c(nc(Oc3ccc(C#N)cc3)n2Cc2ccc(Cl)cc2Cl)n(C)c1=O | -14.7% (inactive) | –
61 | COc1ccccc1C(=O)NCCn1cc(SCc2ccccc2Cl)c2ccccc21 | -8.21% (inactive) | –
62 | Cn1c(SCc2nc3ccccc3s2)nnc1-c1ccc2c(c1)OCO2 | – | 31.6 µM (active)
63 | CCOC(=O)CSc1nnc(CNC(=O)c2cccs2)n1-c1cc(OC)ccc1OC | -5.76% (inactive) | –
64 | Cc1cc(NC(=O)CCC(=O)N(CC(=O)NCC2CCCO2)c2ccccc2C)no1 (stereo not given) | 2.52% (inactive) | –
65 | CC(=O)c1ccc(NC(=O)C2CC(=O)Nc3nc4ccccc4n32)cc1 (stereo not given) | -17.3% (inactive) | –
66 | O=C1COc2ccc(S(=O)(=O)Nc3ccc(OC(F)(F)F)cc3)cc2N1 | -9.36% (inactive) | –
67 | O=C(NC1CC(=O)N(c2ccc(Cl)cc2)C1)C1CCCC1 (stereo not given) | -2.92% (inactive) | –
68 | CCOc1ccccc1NC(=O)Cn1c2ncccc2c(=O)n1-c1ccc(C)c(C)c1 | -11.4% (inactive) | –
69 | C=CCn1c(SCC(=O)NC)nnc1C12CC3CC(CC(C3)C1)C2 | -8.9% (inactive) | –
70 | Clc1cccc(Cl)c1OCCOCCNCc1ccccc1 | – | 20 µM (active)
71 | CC1CCN(CC(O)COc2ccc(C(=O)c3ccccc3)cc2)CC1 (stereo not given) | -12.1% (inactive) | –
72 | COc1ccc(C(=O)CSc2nccc(=O)[nH]2)cc1 | -14.8% (inactive) | –
73 | O=c1c(=O)n(Cc2c(F)cccc2Cl)ccn1Cc1ccccc1 | -27.3% (inactive) | –
74 | CCOC(=O)c1ccc(NC(=O)C2CC(=O)Nc3nc4ccccc4n32)cc1 (stereo not given) | -10.3% (inactive) | –
75 | COc1ccccc1NC(=O)C(=O)c1cc(C)n(-c2ccccc2F)c1C | -23.5% (inactive) | –

Row | SMILES | activity change, negative = inhibition | Potency
76 | COC(=O)c1ccc(NCc2cc(O)ccc2O)cc1 | – | 5.62 µM (active)
77 | C/C(=N\NC(=O)Cc1ccc(Cl)cc1)c1ccccn1 | – | 56.2 µM (active)
78 | Cn1c(COc2ccc(Cl)cc2)nc2ccccc2c1=O | – | 28.2 µM (active)
79 | O=C(O)c1ccccc1N=N/C(=N/Nc1cc(S(=O)(=O)O)ccc1O)c1ccccc1 | – | 12.6 µM (active)
80 | O=C(Nc1ccc(F)cc1F)c1cnn(-c2ccc(F)cc2)c1-n1cccc1 | 10.7% (inactive) | –
81 | COc1cc(COCC(O)CN2CCN(Cc3ccc4c(c3)OCO4)CC2)cc(OC)c1OC (stereo not given) | -14.8% (inactive) | –
82 | C/C=C/c1ccc(OCCOc2ccc(C=O)cc2OC)c(OC)c1 | 10.4% (inactive) | –
83 | CCOc1ccccc1NC(=O)CSc1ncc(S(=O)(=O)c2ccc(C(C)(C)C)cc2)c(=O)[nH]1 | -18.2% (inactive) | –
84 | N#CN1CCC(NC(=O)c2ccc(F)cc2)CC1 | -14.4% (inactive) | –
85 | COc1ccc(N2CCN(c3ccc([N+](=O)[O-])cc3Cl)CC2)cc1 | -10.3% (inactive) | –
86 | O=[S+]([O-])(c1ccc(OC(F)(F)F)cc1)N1CCN([S+](=O)([O-])c2ccc3c(c2)OCCO3)CC1 | -25.3% (inactive) | –
87 | COc1ccc(Cn2c(C(=O)O)c(CNCCc3cccs3)c3ccc(OC)cc32)cc1 | -11% (inactive) | –
88 | O=C(CN1CCN(c2ccc(O)cc2)CC1)Nc1ccc(-c2ccccc2)cc1 | – | 50.1 µM (active)
89 | CCOc1ccc(OCC)c(Nc2nc3ccccc3n3nnnc23)c1 | -3.36% (inactive) | –
90 | CCOC(=O)COc1nc(C)cc(C(F)(F)F)c1C#N | -18.1% (inactive) | –
91 | CCOc1ccccc1NC(=O)Cn1c(=O)n(-c2cccc(C)c2)c(=O)c2c1c1cc(OC)ccc1n2C | 4.78% (inactive) | –
92 | COc1ccc(Cl)cc1NC(=O)CCS(=O)(=O)c1ccc(Br)cc1 | – | 22.4 µM (active)
93 | COc1ccc(-c2nn(-c3ccccc3)cc2/C=C2/SC(=S)N(CCCC(=O)O)C2=O)c(C)c1 | – | 44.7 µM (active)
94 | O=C(NCCCN1CCOCC1)c1cc(-c2ccccc2F)no1 | 1.97% (inactive) | –
95 | COc1ccc(-c2nn3c(-c4ccc(OC)cc4)nnc3c3ccccc23)cc1 | 5.15% (inactive) | –
96 | Oc1cccc(/C=N/Nc2ccc(Cl)nn2)c1O | – | 63.1 µM (active)
97 | Cc1cccc(C)c1OCCN1CCOCC1 | – | 28.2 µM (active)
98 | Cc1cccc(Nc2nc(C)nc(N)c2S(=O)(=O)c2ccccc2)c1 | -11.2% (inactive) | –
99 | O=C(NCC(c1ccc(Cl)cc1)N1CCOCC1)c1ccccc1F (stereo not given) | 1.32% (inactive) | –
100 | O=S(=O)(NCCS(=O)(=O)N1CCN(c2ccccc2)CC1)c1ccc(Cl)cc1 | -10.5% (inactive) | –
